Our source for the outcome values is PubChem BioAssay AID504910 (Southern Research Specialized Biocontainment Screening …, 2011).

Potency and affinity values are given separately. Active and inactive are the calls of the source. A call without a number means that no potency is given here. No rule for the calls is given here.

The test is described as follows: HepG2 cell cytotoxicity, cytotoxicity control, set 4 (AID 504910). The settings on record: series mostly up to 50 µM.
With `Cc1nc(SCC(=O)NC2CCCC2)[nH]c(=O)c1C`, the compound was classed as inactive.

On to `Cc1ccc(NC(=O)COC(=O)CCc2c[nH]c3ccccc23)cc1[N+](=O)[O-]`, for which the call was inactive.

For the compound `CN(C(=O)CSc1nc2ccccc2c(=O)[nH]1)C1CCCCC1`, the call was inactive.

Take `CC[C@@H](CO)NCCN[C@@H](CC)CO`: the outcome was inactive.

Take `NC(=O)c1cnccn1`: the outcome was inactive.

With `O=C(CSc1nccc(=O)[nH]1)NC1CCCCC1`, the result was inactive.

For the compound `CN(C)C(=O)CSc1nc2ccccc2c(=O)[nH]1`, the outcome was inactive.

Regarding `COc1c(N2CCNC(C)C2)c(F)cc2c(=O)c(C(=O)O)cn(C3CC3)c12` (stereo not given), the compound was called inactive.

On to `Cc1cnc(SCC(=O)NC2CCCCC2)[nH]c1=O`, for which the call was inactive.

Consider `NC(=O)CSc1nc2ccccc2c(=O)[nH]1`, for which the compound was classed as inactive.

For `CN1CCC(NC(=O)CSc2nc3ccccc3c(=O)[nH]2)CC1`, the result was inactive.

Turning to `O=C(CSc1ccccn1)NC1CCCCC1`, the result was inactive.

With `COC(=O)C(C)Oc1ccc(Cc2ncc(C(F)(F)F)cc2Cl)cc1` (stereo not given), the outcome was inactive.

For `Cc1cc(Br)ccc1NC(=O)c1cnc(N2CCN(c3ccccn3)CC2)c2ccccc12`, the outcome was inactive.

Consider `O=c1[nH]c(SCc2ccccc2Cl)nc2c1CCCC2`, for which the outcome was inactive.

As to `Cc1nc(SCC(N)=O)[nH]c(=O)c1C`, the outcome was inactive.

As to `CCOC(=O)CSc1nc(C)c(C)c(=O)[nH]1`, the compound was classed as inactive.

Turning to `CNC(=O)CSc1nc2ccccc2c(=O)[nH]1`, the compound was called inactive.

In the case of `COc1cccc(NC(=O)CSc2nc3c(c(=O)[nH]2)CCC3)c1`, the compound was classed as inactive.

For the compound `COC(=O)c1ccc(CNc2c(N3CCCC3)c(=O)c2=O)cc1`, the compound was classed as inactive.

As for `O=C(CSc1nc2ccccc2c(=O)[nH]1)NCc1ccc(Cl)cc1`, the compound was classed as inactive.

Take `Cc1nc(SCC(=O)N(C)c2ccccc2)[nH]c(=O)c1C`: the result was inactive.

`Nc1cc(=O)[nH]c(SCC(=O)NC2CCCCC2)n1`: the compound was called inactive.

For the compound `Cc1nc(SCC(=O)NCCC(C)C)[nH]c(=O)c1C`, the result was inactive.

Regarding `Cc1cc(C)n2nc(N)c(N=Nc3ccccc3)c2n1`, the compound was called inactive.

As to `CCC(Sc1nc2ccccc2c(=O)[nH]1)C(=O)NC1CCCCC1` (stereo not given), the call was inactive.

As for `O=C(CSc1nc2c(c(=O)[nH]1)CCCC2)NC1CCCCC1`, the compound was classed as inactive.

With `Cc1nc(SCc2ccccc2Cl)[nH]c(=O)c1C`, the compound was classed as inactive.

As to `CCC(Sc1nc2c(c(=O)[nH]1)CCC2)C(=O)Nc1cccc(OC)c1` (stereo not given), the compound was classed as inactive.

Consider `CN[C@@H]1[C@H](O[C@H]2[C@H](O[C@H]3[C@H](O)[C@@H](O)[C@H](N=C(N)N)[C@@H](O)[C@@H]3N=C(N)N)O[C@@H](C)[C@]2(O)C=O)O[C@@H](CO)[C@H](O)[C@H]1O`, for which the call was inactive.
